We go through 40 compounds from PubChem BioAssay (Tox21).

Structures are written as SMILES. Results filed as inconclusive are left out. A call without a number means that no potency is given here. Active and inactive are the calls of the source. Calls follow the shape of the full dose curve. Peptide text beside a SMILES is read from it.

Chain of D(2) dopamine receptor (Homo sapiens) (P14416 whole entry, looked up): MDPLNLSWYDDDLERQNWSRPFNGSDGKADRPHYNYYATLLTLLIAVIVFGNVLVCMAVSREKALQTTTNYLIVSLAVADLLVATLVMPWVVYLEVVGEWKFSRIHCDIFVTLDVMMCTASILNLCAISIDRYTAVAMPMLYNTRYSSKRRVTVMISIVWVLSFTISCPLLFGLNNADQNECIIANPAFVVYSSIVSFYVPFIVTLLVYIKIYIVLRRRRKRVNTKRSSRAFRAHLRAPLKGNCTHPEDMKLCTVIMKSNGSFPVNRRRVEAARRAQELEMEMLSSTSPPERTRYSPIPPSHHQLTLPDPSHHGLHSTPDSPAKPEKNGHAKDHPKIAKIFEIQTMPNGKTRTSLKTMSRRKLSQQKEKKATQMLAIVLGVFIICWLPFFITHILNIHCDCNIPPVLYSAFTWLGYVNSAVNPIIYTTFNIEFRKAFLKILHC

The experiment deals with D(2) dopamine receptor (Homo sapiens) (UniProt P14416). The experiment in a line: Dopamine D2 receptor (DRD2) small molecule agonists, cell-based qHTS assay (AID 1963594). Also: nearly all actives have a fitted effect of over 35% in size. The note with it: HEK293-DRD2 cAMP HTRF, agonist mode, 30 min; series mostly up to 92.4 µM. The source says:
National Center for Advancing Translational Sciences [NCATS]
Division of Preclinical Innovation [DPI]
U.S. Environmental Protection Agency [EPA]
National Institutes of Environmental Health Sciences [NIEHS]
National Toxicology Program [NTP]
U.S. Food and Drug Administration [FDA]
DRD2 is the D2 subtype of the dopamine receptor, which is coupled to Gi subtype of G protein-coupled receptor. This G protein-coupled receptor inhibits adenylyl cyclase activity. The DRD2-HEK293 cell line stably expressing D2 dopamine receptor can be used for screening agonists and antagonists of interactions between D2 and its ligands. The Hek293-DRD2 cAMP assay is based on HTRF technology. It measures changes of cAMP accumulation in response to Gi coupled GPCR activation or inhibition.
Tox21 Assay Protocol Summary:
DRD2-Hek293 cells were dispensed at 600 cells/3uL/well in 1536-well white plates using a Multidrop Dispenser. After the assay plates were incubated at a 37 C/5% CO2 incubator for 24 h, 1 uL of Ro20-1724 at final concentration of 0.1 mM was transferred to the assay plate by a Flying Reagent Dispenser. Following Ro20-1724 addition, 23 nL of compound dissolved in DMSO, positive controls or DMSO only was added to the assay plates via Wako pintool station. The assay plates were incubated at room temperature for 10 min. Next, 1 uL of NKH477 at 200nM was added into the plates. After the assay plates were incubated at room temperature for an additional 30 min, 2.5 ul/well of cAMP-d2 and 2.5 ul/well of anti-cAMP-cryptate were added respectively into the assay plates using a Flying Reagent Dispenser. The plates were incubated at room temperature for 1 h. The fluorescence intensity in the plates was measured at 340 nm excitation and 665 & 620 nm emission by an Envision plate reader.
On the technique in general: In qHTS, concentration-response curves come from the screen itself.
On to `Cc1cc(C)c(O)c(C)c1`, for which the Potency result is “inactive”.

In the case of `CC(=O)OCC(COC(C)=O)OC(C)=O`, the Potency entry was “inactive”.

As to `O=C(O)CC(C(=O)O)C(CC(=O)O)C(=O)O` (stereo not given), the Potency entry is “inactive”.

For the compound `C#CCN(C)Cc1ccccc1`, the Potency result is “inactive”.

As for `Cc1ccc([N+](=O)[O-])c(C)c1`, the Potency entry is “inactive”.

Take `CCCCCC/C=C/CCCCCCCC(=O)O`: the Potency entry was “inactive”.

Turning to `CC(=O)OC/C=C(\C)CCC=C(C)C`, the Potency result is “inactive”.

Turning to `O=[N+]([O-])c1cc(C(F)(F)F)ccc1Cl`, the Potency entry is “inactive”.

With `COc1cc([C@H]2Oc3cc([C@H]4Oc5cc(O)cc(O)c5C(=O)[C@@H]4O)ccc3O[C@@H]2CO)ccc1O`, the Potency result is “inactive”.

As for `O=C1CCC(N2C(=O)c3ccccc3C2=O)C(=O)N1` (stereo not given), the Potency result is “inactive”.

With `CC1COC(=O)O1` (stereo not given), the Potency entry is “inactive”.

With `O=C(O)CCCC(=O)O`, the Potency entry is “inactive”.

As to `C[C@](N)(Cc1ccc(O)c(O)c1)C(=O)O`, the Potency result was “inactive”.

`O=C(c1ccc(O)cc1)c1ccc(O)cc1O`: the Potency entry was “inactive”.

For the compound `CCCCCCCC(=O)OCC(COC(=O)CCCCCCC)OC(=O)CCCCCCC`, the Potency result is “inactive”.

Consider `O=C=Nc1ccc(Cc2ccc(N=C=O)cc2)cc1`, for which the Potency result was “inactive”.

Take `O=c1cc[nH]c(=S)[nH]1`: the Potency result was “inactive”.

`OC[C@@H](O)[C@@H](O)[C@H](O)[C@H](O)CO`: the Potency result is “inactive”.

With `CC(O)CC(C)(C)O` (stereo not given), the Potency result was “inactive”.

Take `Cc1ncc([N+](=O)[O-])n1CCO`: the Potency result was “inactive”.

Consider `CN(C)CCOC(=O)COc1ccc(Cl)cc1`, for which the Potency result is “inactive”.

On to `C=C1C2CCC(C2)C1(C)C` (stereo not given), for which the Potency result was “inactive”.

Take `OCCOCCN1CCN(C(c2ccccc2)c2ccc(Cl)cc2)CC1` (stereo not given): the Potency result is “inactive”.

With `O=C(O)Cc1ccccc1Nc1c(Cl)cccc1Cl`, the Potency result was “inactive”.

In the case of `CCN(CC)C(=O)c1cccc(C)c1`, the Potency entry was “inactive”.

As to `C=CC(C)(C)C`, the Potency result is “inactive”.

For `CC(=O)Oc1ccc(C)cc1`, the Potency result was “inactive”.

Regarding `OB(O)O`, the Potency result was “inactive”.

For the compound `COC(=O)[C@H](Cc1ccccc1)NC(=O)[C@@H](N)CC(=O)O` (H-Asp-Phe-OMe), the Potency result was “inactive”.

Consider `O=S(=O)(O)c1ccc2nc(-c3ccccc3)[nH]c2c1`, for which the Potency result is “inactive”.

On to `Cc1ccc(C(C)C)cc1`, for which the Potency result was “inactive”.

Turning to `COC(=O)c1ccc(C=O)cc1`, the Potency result was “inactive”.

In the case of `CC(=O)Oc1c(C)c(C)c2c(c1C)CC[C@@](C)(CCC[C@H](C)CCC[C@H](C)CCCC(C)C)O2`, the Potency result is “inactive”.

Take `CC[N+](CC)(CC(=O)Nc1c(C)cccc1C)Cc1ccccc1`: the Potency entry was “inactive”.

With `NCCNc1cccc2ccccc12`, the Potency result is “inactive”.

As to `CC(C)NCC(O)c1ccc(O)c(O)c1` (stereo not given), the Potency entry was “inactive”.

Consider `Cc1ccc(Cl)cc1`, for which the Potency entry is “inactive”.

With `O=C(O)/C=C\C(=O)O`, the Potency result was “inactive”.

For the compound `FC(F)(F)c1ccc(Cl)c(Cl)c1`, the Potency result was “inactive”.

With `O=C1CCc2ccccc2O1`, the Potency entry is “inactive”.
